Assay results: PubChem BioAssay (Tox21)
Records with an inconclusive call do not appear. Active and inactive are the calls of the source. Unless noted, calls follow the shape of the full dose curve.

What was measured:
[1] = target: Peroxisome proliferator-activated receptor delta (Homo sapiens) (UniProt Q03181); test: qHTS assay to identify small molecule agonists of the peroxisome proliferator-activated receptor delta (PPARd) signaling pathway (AID 743212); also: % is scaled to controls: 0 for no effect and ±100 for the full control effect
Chain of Peroxisome proliferator-activated receptor delta (Homo sapiens) (Q03181 whole entry, looked up): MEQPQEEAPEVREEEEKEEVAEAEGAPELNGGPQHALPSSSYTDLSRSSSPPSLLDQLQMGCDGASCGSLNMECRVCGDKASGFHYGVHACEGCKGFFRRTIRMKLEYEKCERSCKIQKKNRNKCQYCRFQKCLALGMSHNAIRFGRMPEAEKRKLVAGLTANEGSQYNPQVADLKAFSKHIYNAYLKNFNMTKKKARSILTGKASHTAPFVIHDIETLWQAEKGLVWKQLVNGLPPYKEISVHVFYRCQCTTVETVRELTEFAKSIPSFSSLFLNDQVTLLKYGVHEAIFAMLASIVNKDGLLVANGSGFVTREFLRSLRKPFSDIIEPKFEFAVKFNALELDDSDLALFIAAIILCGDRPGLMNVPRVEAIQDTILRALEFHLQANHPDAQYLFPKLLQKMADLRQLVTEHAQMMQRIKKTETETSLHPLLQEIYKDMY
How it was run: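 HEK293H UAS-bla reporter cells, human PPARd system; compounds delivered in DMSO after 5 h plating, then at 37 C. Beta-lactamase FRET read, 2 h RT substrate step.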

[2] = qHTS assay to identify small molecule antagonists of the peroxisome proliferator-activated receptor delta (PPARd) signaling pathway - cell viability counter screen (AID 743213; active = well fitted curve in the direction sought with a large enough effect in the repeat runs; an effect the other way counts as inactive or inconclusive; also: % is scaled to controls: 0 for no effect and ±100 for the full control effect; nearly all actives have a fitted effect of over 50% in size)
How it was run: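 HEK293H PPARd UAS-bla cells, 5 h pre-incubation, compound + L165041 300 nM final, 17 h 37 C; B/G FRET substrate 2 h RT; then CellTiter-Glo 30 min RT, luminescence.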

[3] = target: Peroxisome proliferator-activated receptor delta (Homo sapiens) (UniProt Q03181); test: qHTS assay to identify small molecule antagonists of the peroxisome proliferator-activated receptor delta (PPARd) signaling pathway (AID 743215; active = well fitted inhibition curve with a large enough effect in the signal ratio in the repeat runs, not every such curve was filed as active; the % refers to the signal ratio;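 also: cells stimulated with agonist L165041 at 300 nM final during compound exposure; series mostly up to about 62 µM; % is scaled to controls: 0 for no effect and ±100 for the full control effect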)
How it was run: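 PPARd-bla HEK293H cells (UAS-bla reporter) preincubated 5 h, then given compound plus 300 nM final L165041 agonist for 17 h at 37 C. Beta-lactamase activity read by LiveBLAzer B/G FRET substrate fluorescence after 2 h at room temperature.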

[4] = qHTS assay to identify small molecule agonists of the farnesoid-X-receptor (FXR) signaling pathway - cell viability counter screen (AID 743218; active = well fitted curve in the direction sought with a large enough effect in the repeat runs; an effect the other way counts as inactive or inconclusive; also: % is scaled to controls: 0 for no effect and ±100 for the full control effect; nearly all actives have a fitted effect of over 45% in size)
How it was run: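 FXR-UAS-bla HEK 293T cells exposed to compounds for 16 h at 37C. Cytotoxicity read in the same wells by CellTiter-Glo luminescence after 30 min at room temperature, following the beta-lactamase FRET read.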

[5] = qHTS assay to identify small molecule antagonists of the farnesoid-X-receptor (FXR) signaling pathway - cell viability counter screen (AID 743221; active = well fitted cell-killing curve with a large enough effect in the repeat runs, not every such curve was filed as active; also: % is scaled to controls: 0 for no effect and ±100 for the full control effect; nearly all actives have a fitted effect of over 50% in size)
How it was run: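 Cytotoxicity is taken from ATP luminescence (CellTiter-Glo, 30 min, room temperature) in FXR-bla HEK 293T cells previously incubated 16 h at 37 C with compound and chenodeoxycholic acid at 50 uM final.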

[6] = target: Vitamin D3 receptor (Homo sapiens) (UniProt P11473); test: qHTS assay to identify small molecule agonists of the vitamin D receptor (VDR) signaling pathway (AID 743222); also: % is scaled to controls: 0 for no effect and ±100 for the full control effect
Chain of Vitamin D3 receptor (Homo sapiens) (P11473 whole entry, looked up): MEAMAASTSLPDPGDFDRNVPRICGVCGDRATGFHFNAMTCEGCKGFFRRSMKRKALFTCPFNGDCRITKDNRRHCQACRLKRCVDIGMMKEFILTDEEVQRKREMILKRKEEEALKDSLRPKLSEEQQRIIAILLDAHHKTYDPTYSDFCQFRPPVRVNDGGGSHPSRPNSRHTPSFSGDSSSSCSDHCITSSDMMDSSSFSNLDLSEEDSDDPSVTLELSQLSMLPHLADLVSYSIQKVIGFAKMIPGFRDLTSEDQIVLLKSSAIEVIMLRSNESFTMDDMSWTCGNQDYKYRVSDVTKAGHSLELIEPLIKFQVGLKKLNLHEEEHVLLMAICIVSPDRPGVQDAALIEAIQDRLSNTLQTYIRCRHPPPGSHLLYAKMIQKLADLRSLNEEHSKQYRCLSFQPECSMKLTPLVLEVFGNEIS
How it was run: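 VDR-bla cells plated 4 h at 37 C, then exposed to compounds for 16 h at 37 C. Beta-lactamase reporter activity measured by fluorescence after 2 h room-temperature loading with LiveBLAzer B/G FRET substrate.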

[7] = qHTS assay to identify small molecule agonists of the vitamin D receptor (VDR) signaling pathway - cell viability counter screen (AID 743224; active = well fitted curve in the direction sought with a large enough effect in the repeat runs; an effect the other way counts as inactive or inconclusive; also: series mostly up to about 63 µM; % is scaled to controls: 0 for no effect and ±100 for the full control effect; nearly all actives have a fitted effect of over 50% in size)
How it was run: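 VDR-bla cells, 4 h after plating, exposed to compounds for 16 h at 37C; viability then read in the same wells as CellTiter-Glo luminescence after 30 min at room temperature, following the bla FRET read.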

[8] = qHTS assay to identify small molecule antagonists of the vitamin D receptor (VDR) signaling pathway - cell viability counter screen (AID 743225; active = well fitted curve in the direction sought with a large enough effect in the repeat runs; an effect the other way counts as inactive or inconclusive; also: % is scaled to controls: 0 for no effect and ±100 for the full control effect; nearly all actives have a fitted effect of over 50% in size)
How it was run: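 Same-well multiplex: following 16 h treatment of HEK 293T cells carrying a UAS-driven beta-lactamase reporter with compound and agonist (3 nM final), and a 2 h FRET substrate step, CellTiter-Glo was added and luminescence read after 30 min.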

[9] = qHTS assay to identify small molecule agonists of the NFkB signaling pathway (AID 1159509; active = well fitted curve in the direction sought with a large enough effect in the signal ratio in the repeat runs, not every such curve was filed as active; the % refers to the signal ratio; also: series mostly up to about 61 µM; % is scaled to controls: 0 for no effect and ±100 for the full control effect)
How it was run: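 NFkB-bla ME-180 cells with a beta-lactamase reporter under an NF-kB response element were plated overnight, treated with compounds in DMSO for 5 hr at 37 C, then loaded with FRET substrate for 1.5 hr at room temperature.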

[10] = qHTS assay to identify small molecule agonists of the NFkB signaling pathway - cell viability counter screen (AID 1159515); also: series mostly up to about 61 µM; % is scaled to controls: 0 for no effect and ±100 for the full control effect; nearly all actives have a fitted effect of over 55% in size
How it was run: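 NFkB-bla ME-180 cells, 2,000/well, plated overnight at 37 C; compound added for 5 hr at 37 C. Viability read in the same wells as the bla reporter, by CellTiter-Glo luminescence after 30 min at room temperature.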

[11] = qHTS assay to identify small molecule agonists of the endoplasmic reticulum stress response signaling pathway (AID 1159516; active = well fitted activation curve with a large enough effect in the signal ratio in the repeat runs, not every such curve was filed as active; the % refers to the signal ratio; also: % is scaled to controls: 0 for no effect and ±100 for the full control effect)
How it was run: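 CellSensor ESRE-bla HeLa cells, 1,500 per well, plated overnight, then exposed to compounds for 5 hr at 37 C. Beta-lactamase reporter read with LiveBLAzer B/G FRET substrate after 2 hr at room temperature, 405 nm excitation, 460 and 530 nm emission.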

[12] = qHTS assay to identify small molecule agonists of the endoplasmic reticulum stress response signaling pathway - cell viability counter screen (AID 1159517)
How it was run: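 Cells, HeLa ESRE-bla; density, 1,500/well; dosing, 5 hr at 37 C, 5% CO2; readout, CellTiter-Glo luminescence after 30 min RT.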

[13] = qHTS assay to identify small molecule antagonists of the retinoid-related orphan receptor gamma (ROR-gamma) signaling pathway - cell viability counter screen (AID 1159520; active = well fitted curve in the direction sought with a large enough effect in the repeat runs; an effect the other way counts as inactive or inconclusive)
How it was run: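 Cytotoxicity was read from cellular ATP (CellTiter-Glo luminescence) after 16 hr at 37 C with 1 uM doxycycline induction. The inducer was added 2 hr after compound transfer to Tet-on ROR gamma CHO cells.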

[14] = target: Nuclear receptor ROR-gamma (Homo sapiens) (UniProt P51449); test: qHTS assay to identify small molecule antagonists of the retinoid-related orphan receptor gamma (ROR-gamma) signaling pathway (AID 1159521; active = well fitted curve in the direction sought with a large enough effect in the repeat runs; an effect the other way counts as inactive or inconclusive)
How it was run: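 Inducible-expression reporter assay: doxycycline (1 uM final) switched on RORγ in CHO cells bearing a ROR response element-luciferase construct, with test compounds present from 2 h beforehand. Decreased luminescence after 16 h defined antagonist activity.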

[15] = qHTS assay to identify small molecule agonists of the AP-1 signaling pathway (AID 1159526); also: % is scaled to controls: 0 for no effect and ±100 for the full control effect
[16] = target: Retinoic acid receptor RXR-alpha (Homo sapiens) (UniProt P19793); test: qHTS assay to identify small molecule agonists of the RXR signaling pathway (AID 1159527); also: % is scaled to controls: 0 for no effect and ±100 for the full control effect; nearly all actives have a fitted effect of over 35% in size
Chain of Retinoic acid receptor RXR-alpha (Homo sapiens) (P19793 whole entry, looked up): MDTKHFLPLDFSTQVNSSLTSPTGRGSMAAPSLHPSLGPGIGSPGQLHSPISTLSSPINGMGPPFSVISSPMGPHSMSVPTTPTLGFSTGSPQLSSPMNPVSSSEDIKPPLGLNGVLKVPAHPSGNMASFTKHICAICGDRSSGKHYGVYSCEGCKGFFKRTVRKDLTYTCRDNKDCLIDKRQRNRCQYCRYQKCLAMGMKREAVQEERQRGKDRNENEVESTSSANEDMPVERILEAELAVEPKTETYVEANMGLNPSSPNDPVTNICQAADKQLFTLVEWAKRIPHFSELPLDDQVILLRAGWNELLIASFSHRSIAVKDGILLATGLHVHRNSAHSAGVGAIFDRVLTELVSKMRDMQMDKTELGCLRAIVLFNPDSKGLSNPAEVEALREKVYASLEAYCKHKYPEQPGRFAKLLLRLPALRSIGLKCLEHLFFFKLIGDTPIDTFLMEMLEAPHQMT
How it was run: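 Compounds in DMSO were added to RXR-alpha-UAS-bla HEK 293T cells kept in 2% charcoal-stripped serum, and incubated 16 hr at 37 C with 5% CO2. Reporter signal came from a 2 hr B/G FRET substrate step.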

[17] = target: Bile acid receptor (Homo sapiens) (UniProt Q96RI1); test: qHTS assay to identify small molecule antagonists of the farnesoid-X-receptor (FXR) signaling pathway (AID 743217; active = well fitted inhibition curve with a large enough effect in the signal ratio in the repeat runs, not every such curve was filed as active; the % refers to the signal ratio; also: % is scaled to controls: 0 for no effect and ±100 for the full control effect)
Chain of Bile acid receptor (Homo sapiens) (Q96RI1 whole entry, looked up): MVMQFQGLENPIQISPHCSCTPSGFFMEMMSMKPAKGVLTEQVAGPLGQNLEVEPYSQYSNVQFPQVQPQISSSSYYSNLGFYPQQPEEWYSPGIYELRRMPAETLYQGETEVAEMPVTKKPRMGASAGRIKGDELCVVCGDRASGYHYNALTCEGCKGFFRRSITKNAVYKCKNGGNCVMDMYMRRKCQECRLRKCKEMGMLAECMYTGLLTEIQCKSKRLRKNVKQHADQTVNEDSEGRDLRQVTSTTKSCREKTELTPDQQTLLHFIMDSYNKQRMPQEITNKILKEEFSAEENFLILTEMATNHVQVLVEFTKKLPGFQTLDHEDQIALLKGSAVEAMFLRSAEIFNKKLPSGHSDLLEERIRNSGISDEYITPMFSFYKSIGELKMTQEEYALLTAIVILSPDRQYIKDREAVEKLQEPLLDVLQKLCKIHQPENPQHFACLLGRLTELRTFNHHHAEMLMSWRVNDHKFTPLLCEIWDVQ
How it was run: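 FXR-UAS-bla HEK 293T cells (beta-lactamase reporter) given compound plus chenodeoxycholic acid (50 uM final), 16 h at 37C. LiveBLAzer B/G FRET substrate added for 2 h at room temperature; fluorescence read.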

[18] = target: Bile acid receptor (Homo sapiens) (UniProt Q96RI1); test: qHTS assay to identify small molecule agonists of the farnesoid-X-receptor (FXR) signaling pathway (AID 743220; active = well fitted activation curve with a large enough effect in the signal ratio in the repeat runs, not every such curve was filed as active; the % refers to the signal ratio; also: % is scaled to controls: 0 for no effect and ±100 for the full control effect)
How it was run: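 Beta-lactamase reporter under UAS control in GeneBLAzer FXR HEK 293T cells (5000/well) measured with LiveBLAzer FRET substrate after 2 h at room temperature. Compound exposure lasted 16 h at 37C.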

[19] = target: Vitamin D3 receptor (Homo sapiens) (UniProt P11473); test: qHTS assay to identify small molecule antagonists of the vitamin D receptor (VDR) signaling pathway (AID 743223; active = well fitted inhibition curve with a large enough effect in the signal ratio in the repeat runs, not every such curve was filed as active; the % refers to the signal ratio; also: % is scaled to controls: 0 for no effect and ±100 for the full control effect)
How it was run: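 Quantitative HTS in VDR-bla reporter cells stimulated with 1alpha,25-dihydroxyvitamin D3, 3 nM final. Compound exposure 16 h, 37C, 5% CO2. Read-out: beta-lactamase FRET substrate fluorescence, 2 h RT.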

[20] = qHTS assay to identify small molecule agonists of the AP-1 signaling pathway - cell viability counter screen (AID 1159525); also: nearly all actives have a fitted effect of over 55% in size
How it was run: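 Luminescent ATP readout (Cell Titer Glo, 30 min RT), normalised to DMSO and tetra n-octyl ammonium bromide controls. Cells were ME-180 AP-1-bla in 0.5% dialyzed FBS Opti-MEM, with a 5 h, 37 °C compound exposure.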

O=C1c2ccccc2C(=O)c2ccccc21
inactive: outcome [1] | outcome [2] | outcome [3] | Potency [4] | outcome [5] | outcome [6] | Potency [7] | outcome [8] | outcome [9] | outcome [10] | outcome [11] | Potency [12] | activity, negative = cytotoxicity [13] -0.509% [at 19 µM] | activity change, negative = inhibition [14] 99.4% [at 19 µM] | activation [15] 11.5% [at 15.8 µM] | activation [16] 2.89% [at 15.8 µM]

CN1C(=S)CN=C(c2ccccc2)c2cc(Cl)ccc21
inactive: outcome [3] | Potency [17] | Potency [4] | outcome [18] | outcome [5] | outcome [6] | outcome [19] | Potency [7] | outcome [8] | outcome [9] | outcome [10] | outcome [11] | Potency [12] | Potency [13] | Potency [14] | Potency [20] | outcome [15]

CCCCN(CCCCO)N=O
inactive: outcome [1] | outcome [2] | outcome [3] | Potency [4] | outcome [5] | outcome [6] | outcome [19] | Potency [7] | outcome [8] | outcome [9] | outcome [10] | outcome [11] | Potency [12] | Potency [13] | Potency [20] | outcome [15]

CNCC(=O)c1ccc(O)c(O)c1
inactive: Potency [4] | outcome [5] | outcome [6] | Potency [7] | outcome [8] | outcome [9] | outcome [10] | outcome [11] | Potency [12] | Potency [13] | Potency [20] | outcome [15] | Potency [16]

ClC(Cl)(Cl)C(Cl)(Cl)Cl
inactive: outcome [2] | Potency [4] | outcome [5] | outcome [6] | outcome [19] | Potency [7] | outcome [8] | outcome [9] | outcome [10] | outcome [11] | Potency [12] | Potency [13] | Potency [20] | outcome [15] | Potency [16]

OC(c1ccc(F)cc1)(c1cncnc1)c1ccccc1Cl (stereo not given)
inactive: outcome [1] | outcome [2] | outcome [3] | Potency [4] | outcome [5] | outcome [8] | outcome [9] | outcome [10] | outcome [11] | Potency [12] | Potency [13] | Potency [20] | outcome [15] | Potency [16]

CC1=NNC(=O)N(/N=C/c2cccnc2)C1
inactive: outcome [1] | outcome [2] | outcome [3] | outcome [5] | outcome [6] | outcome [19] | Potency [7] | outcome [8] | outcome [9] | outcome [10] | outcome [11] | Potency [12] | Potency [13] | Potency [20] | outcome [15]

CCN(Cc1ccc(Cl)nc1)/C(=C/[N+](=O)[O-])NC
inactive: outcome [1] | outcome [2] | outcome [3] | Potency [4] | outcome [5] | outcome [6] | Potency [7] | outcome [8] | outcome [9] | outcome [10] | outcome [11] | Potency [12] | Potency [13] | Potency [20] | outcome [15] | Potency [16]

c1coc(-c2nc3ccccc3[nH]2)c1
inactive: outcome [1] | outcome [2] | outcome [3] | Potency [4] | outcome [5] | outcome [6] | outcome [19] | outcome [9] | outcome [10] | outcome [11] | Potency [12] | Potency [13] | Potency [20] | outcome [15] | Potency [16]

ClCC(Cl)(Cl)Cl
inactive: outcome [2] | outcome [3] | Potency [17] | outcome [18] | outcome [5] | outcome [6] | outcome [19] | Potency [7] | outcome [8] | outcome [9] | outcome [10] | outcome [11] | Potency [12] | Potency [13] | Potency [20] | outcome [15] | Potency [16]

CCC(C)(C)c1cc(-n2nc3ccccc3n2)c(O)c(C(C)(C)CC)c1
inactive: outcome [1] | outcome [2] | outcome [3] | Potency [4] | outcome [5] | outcome [6] | outcome [19] | outcome [8] | outcome [9] | outcome [10] | outcome [11] | Potency [12] | Potency [13] | Potency [20] | outcome [15] | Potency [16]
